PubChem BioAssay AID2112 (National Center for Advancing Translational Sciences (NCATS), 2009)
Out of some 240,000 compounds screened, about 15 (0.006%) were called active. Calls follow the shape of the dose curve; as a rule, active = well fitted inhibition curve with a large enough effect; inconclusive = small, poorly fitted or top-dose-only effect, or effect the other way, or another doubt; inactive = no such curve, though single readings can be large or run the other way. The list is a sample of the results.

Each molecule was assayed against Lysosomal alpha-glucosidase (Homo sapiens) (UniProt P10253) (assay: qHTS Assay for Inhibitors and Activators of Human alpha-Glucosidase From Spleen Homogenate). Settings: 4-MU-alpha-glucoside fluorescence; series mostly up to 79.9 µM; activity change, negative = inhibition: at the top concentration.
Text: NIH Chemical Genomics Center [NCGC] NIH Molecular Libraries Probe Production Centers Network [MLPCN] MLPCN Grant: R03 MH084841-01 Assay Submitter (PI): Wei Zheng NCGC Assay Overview: Alpha-glucosidase is responsible for the hydrolysis of terminal, non-reducing 1,4-linked alpha-D-glucose residues, which releases alpha-D-glucose. It is a lysosomal hydrolase that is required for the degradation of a small percentage (1-3%) of cellular glycogen in humans. Deficiency of this enzyme results in glycogen-storage disease type II (GSDII), also referred to as Pompe disease, an autosomal recessive disorder. Structurally normal glycogen is accumulated in the lysosomes and cytoplasm in affected patients, primarily in muscle tissues. Excessive glycogen storage within lysosomes may interrupt normal functioning of other organelles and leads to cellular injury. In turn, this leads to enlargement and dysfunction of the entire organ involved (eg: cardiomyopathy and muscle weakness). It has been reported that the improper folding and trafficking of alpha-glucosidase resulting from genetic mutations may account for a significant number of Pompe patients. […] We optimized this alpha-glucosidase assay in 1536-well plate format for identification of novel small molecule inhibitors or activators with structures other than the sugar analogs in order to develop new pharmacological chaperones. In particular, this assay is directed towards discovering compounds active in a more natural setting, tissue homogenate, that may have been missed by screens of the purified enzyme under more stringent conditions.
NCGC Assay Protocol Summary: This is a fluorogenic enzyme assay with 4-methylumbelliferyl-alpha-D-glucopyranoside as the substrate and human spleen homogenate containing alpha-glucosidase as the enzyme preparation. Upon hydrolysis of this fluorogenic substrate, the resulting product, 4-methylumbelliferone (which excites at 365 nm and emits at 440 nm) can be detected by a fluorescence plate reader. Data were normalized to the controls for basal activity (without enzyme) and 100% activity (with enzyme). The AC50 values were determined from concentration-response data modeled with the standard Hill equation. Assay buffer: 50 mM citric acid (titrated with potassium phosphate to pH 5.0), 0.01% Tween-20 (pH 5.0 is an optimal condition for this enzyme assay) 1536-well assay protocol for the alpha-glucosidase from human spleen homogenate: (1) Add 2 ul/well spleen homogenate (1 ug) (2) Add 23 nL compounds in DMSO solution. The final titration was 0.5 nM to 58 uM. (3) Add 2 ul of substrate (1 mM final) (4) Incubate at 37 C for 40 min (5) Add 2 ul stop solution (1M NaOH and 1M Glycine mixture, pH 10) (6) Detect the assay plate in a ViewLux plate reader (PerkinElmer) with Ex=365 nm and Em=440nm. Keywords: Alpha-glucosidase, Pompe Disease, pharmacological chaperone, chaperone therapy, high throughput screening, alpha-glucosidase inhibitor, MLSMR, MLSCN, NIH Roadmap, qHTS and NCGC
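Also: 0% = enzyme with vehicle and -100% = no enzyme basal signal.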

Activity change, negative = inhibition, inactive:
O=c1cc(-c2ccc(O)cc2)oc2c([C@@H]3O[C@H](CO)[C@@H](O)[C@H](O)[C@H]3O)c(O)cc(O)c12 -3.5%
Cc1sc2ncnc(Sc3nc4ccccc4s3)c2c1C 0.103%
COc1ccc(C(CC(=O)c2ccccc2)S(=O)(=O)c2ccccc2)cc1 (stereo unspecified) -2.69%
O=C1NNC(c2ccccc2)=N/C1=C\c1ccc(Cl)cc1 -5.13%
CC(O)[C@@H](N)C(=O)O (stereo partly specified) -7.94%
Cc1ccc(-c2cn(S(=O)(=O)c3cccc([N+](=O)[O-])c3)nc2N)cc1 6.15%
ONC(=Nc1ccccc1)c1ccccc1Cl 1.48%
Cc1c(Br)ccc(NC(=O)COc2ccccc2C(N)=O)c1C -5.13%
O=C(NCCc1ccccc1)C1CCN(S(=O)(=O)c2ccc(Br)s2)CC1 -4.51%
C=CCn1c(SCC(=O)c2c(N)n(C)c(=O)n(C)c2=O)nc2sc(CC)cc2c1=O -7.65%
C=CCOC(=O)C(=C)C -4.26%
Cc1ccc(SCC(CC(C)C)N2CCN(CCc3ccccc3)CCC2=O)cc1 (stereo unspecified) -4.74%
Cc1nc(=O)c(-c2ccccc2)c(C)n1-c1ccc(Br)cc1 7.69%
Cc1cc(OCCCC(=O)NCCN2C(=O)S/C(=C\c3cccnc3)C2=O)ccc1Cl -3%
Fc1ccc(Cl)cc1-c1nc(Nc2ccncc2)c2nccnc2n1 -5.39%
CCOC(=O)c1sc(C)c2c1NC(C)(c1cccc3ccccc13)NC2=O (stereo unspecified) -10.3%
COc1ccc2c(c1)c(=O)c(C(=O)c1ccc(Cl)cc1)cn2CC(=O)Nc1ccc(F)cc1 -1.59%
CCOCCOC(=O)C(C)Oc1ccc(Oc2ncc(C(F)(F)F)cc2Cl)cc1 (stereo unspecified) -18.4%
S=c1ccc2ccccc2[nH]1 -2.88%
C=CCC(C(=O)c1ccccc1)[N+](C)(C)CC=C (stereo unspecified) 9.7%
O=c1[nH]oc(O)c1-c1ncc(C(F)(F)F)cc1Cl -2.21%
Cc1cc2ccccn2c1C(=O)c1cccc(S(=O)(=O)N2CCOCC2)c1 3.4%
CC(=O)NNC(=O)c1csc(Cc2c(Cl)sc3ccc(Cl)cc23)n1 0.106%
CCCCc1nn(-c2ccccc2C(F)(F)F)c(=O)n1Cc1ccc(-c2ccccc2S(=O)(=O)NC(=O)c2sccc2C)cc1 -2.88%
COC(=O)c1sc(-c2ccc(C(C)(C)C)cc2)cc1NC(=O)/C=C/C(=O)O -12.5%
CNC(=O)[C@]1(C(F)(F)F)C[C@H](CCc2ccccc2)CCCO1 0.869%
C[C@@H]1O[C@@H](OC[C@H]2O[C@@H](Oc3cc(O)c4c(c3)O[C@H](c3ccc(O)c(O)c3)CC4=O)[C@H](O)[C@@H](O)[C@@H]2O)[C@H](O)[C@H](O)[C@H]1O -6.97%
O=C1C[C@@H](c2ccc3ccccc3c2)N1S(=O)(=O)c1ccccc1[N+](=O)[O-] 4.03%
O=C(Nc1cc(C(=O)Nc2ccc(S(=O)(=O)O)cc2)cc(C(=O)Nc2ccc(S(=O)(=O)O)cc2)c1)Nc1cc(C(=O)Nc2ccc(S(=O)(=O)O)cc2)cc(C(=O)Nc2ccc(S(=O)(=O)O)cc2)c1 -9.55%
O=c1[nH]c(CN2CCN(S(=O)(=O)c3ccc4c(c3)OCCO4)CC2)nc2sc3c(c12)CCCC3 -15.2%
CC(Oc1ccc(Br)cc1Br)C(=O)NC1CCCC1 (stereo unspecified) -1.67%
O=C(O)C1CC=CC2CCN(C3CCCCC3)C(=O)C21 (stereo unspecified) 0.181%
COc1ccc(Br)cc1C1C2C=CCC(C)C2C(=O)N1Cc1ccccc1 (stereo unspecified) -1.05%
CCCCC/C=C\C/C=C\CCCCCCCCCC(N)=O 6.05%
CCCCN(CC)C(=O)c1ccccc1Oc1ccccc1 -0.108%
O=C(COc1ccc(/C=N/NS(=O)(=O)c2ccccc2)cc1)NCCc1ccccc1 -1.54%
Oc1ccc(N2CCN(C(=S)NCc3ccccc3)CC2)cc1 5.73%
COc1ccc(C[C@H](C(=O)O)N2C(=O)c3ccc(C(=O)O)cc3C2=O)cc1 6.17%
CCNc1nc(NC(C)C)nc(N2CC(=O)N(CC(=O)OCC)C2=N)n1 4.96%
Cc1cc2oc(C(=O)Nc3c(C)n(C)n(-c4ccccc4)c3=O)c(C)c2cc1Cl 2.59%
CC1(C)Cc2nc3sc4c(SCC(=O)NC(c5ccccc5)c5ccccc5)ncnc4c3cc2CO1 0.724%
FC(F)(F)c1nc(-c2ccccc2)ncc1-c1nnnn1-c1ccccc1 -4.01%
CCCCNc1ccc(C(=O)Nc2cccc(C)n2)cc1[N+](=O)[O-] -0.299%
COc1cc(NS(=O)(=O)c2ccc3ccccc3c2)c2ncccc2c1 -1.54%
CC/C(=N\NC(=O)c1ccccc1Cl)c1ccc(Br)s1 -2.79%
Cc1noc(C)c1-c1ccc2ncnc(NC(C)c3ccco3)c2c1 (stereo unspecified) 2.91%
CN(C)CCc1c[nH]c2ccc(Cn3cncn3)cc12 -4.52%
CC1CCC(C(C)C)C(=O)/C1=C\c1ccc(NC(=O)CCC(=O)O)cc1 (stereo unspecified) -3.03%
O=c1[nH]c2cccnc2n(CCNc2ncc(C(F)(F)F)cc2Cl)c1=O -8.68%
NC1CCN(O)C1=O (stereo unspecified) -4.38%
C=C1CCN(C(CC(C)C)C(=O)N2CCOCC2)S(=O)(=O)c2ccccc21 (stereo unspecified) -3.94%
CCN(CC)/[N+]([O-])=N/Oc1cc(O/[N+]([O-])=N/N2CCCC2CO)c([N+](=O)[O-])cc1[N+](=O)[O-] (stereo unspecified) 13.4%
Cc1cccc([C@H]2[C@@H]3C=CC[C@@H](C)[C@@H]3C(=O)N2Cc2ccccc2)c1 5.28% [at 119 µM]
CCOC(=O)C1=C(C)c2ccccc2OC1C(=O)OCC (stereo unspecified) -1.48% [at 119 µM]
O=C(O)CCn1c(O)c(C=C2N=c3ccccc3=N2)sc1=S 5.64%
COc1cc(OC)c2c(c1C(CCN1CCCCC1)c1ccc(N(C)C)cc1)OC(=O)CC2c1ccc(N(C)C)cc1 (stereo unspecified) -1.04%
O=C1CN(Cc2ccccc2)S(=O)(=O)c2ccccc21 4.09%
Cc1cc(=O)oc2cc(NC(=O)C3CC(=O)N(Cc4ccccc4)C3)ccc12 (stereo unspecified) -3.26%
Cc1c(CN2CCC(CO)(CCOc3ccccc3)CC2)[nH]c2ccc(Cl)cc12 -2.21%
CC(C)=CCN1CCC2(CCc3ccccc32)CC1 2.89%
CC(CNc1ccc([N+](=O)[O-])cc1)NC(=O)c1ccccc1Br (stereo unspecified) -6.77%
CC1CCN(S(=O)(=O)c2ccc3ncn(CC(=O)N(C)C4CCCCC4)c(=O)c3c2)CC1 -4.28%
OC(COCC1COc2ccccc2O1)CN1CCN(c2ccc(F)cc2)CC1 (stereo unspecified) -10.7%
C=C(C)C(=O)c1ccc(F)cc1 6.52%
CC[C@H](C)[C@H](NC(=O)[C@@H](N)CCC(=O)O)C(=O)N[C@@H](CC(C)C)C(=O)N[C@@H](CC(=O)O)C(=O)N[C@H](C(=O)N1CCC[C@H]1C(=O)N[C@@H](CO)C(=O)N[C@H](C(=O)O)[C@@H](C)O)C(C)C 5.13%
H-EHIPA-OH 3.99%
O=C(NCCCCc1ccccc1)C1CC(c2ccc([N+](=O)[O-])cc2)=NO1 (stereo unspecified) 3.76%
COc1ccccc1-c1nnc(NC(=O)c2ccc3ncsc3c2)o1 2.72%
CN1CCN(c2cc3c(cc2F)c(=O)c(C(=O)O)cn3CCF)CC1 2.34%
CCOC(OCC)OCC -1.22%
Oc1ccc(-c2c(-c3ccccc3)nn3c(C(F)(F)F)cc(C(F)(F)F)nc23)cc1 3.91%
O=C(NCCCNc1ccc([N+](=O)[O-])cc1Cl)c1ccccc1F -9.07%
COCCCNC(=S)N1CCCC(c2nc3cc(C)c(C)cc3[nH]2)C1 (stereo unspecified) -4.36%
Brc1ccc2ncnc(NCc3cccnc3)c2c1 7.88%
CCCC1=Nc2cc(C(=O)NCc3ccco3)ccc2Sc2ccccc21 -5.63%
CCOC(=O)c1c(C)n(C)c2ccc(OC)c(NS(=O)(=O)CC)c12 -20%
C/C=C(\C)C(=O)NCCN1C2=NC[C@H](Cc3ccc(O)cc3)N2C[C@@H]1Cc1ccc(OC)cc1 2.08%
COc1ccc(C2=Nn3c(nnc3-c3ccccc3O)SC2)cc1 -1.69%
Cn1ccc(=NC=C(C#N)C#N)c2ccccc21 -4.74%
COc1ccc(C2=NN(C(=O)c3cccnc3)C(c3ccccc3)C2)cc1 (stereo unspecified) -4.5%
Cc1cc(N(C)C)nc(Cl)n1 2.22%
O=C(CSc1cccc[n+]1[O-])c1ccc(-c2ccccc2)cc1 -7.13%
COc1cccc(CC2(CO)CCN(Cc3cnc(-c4cccc(C)c4)nc3)CC2)c1 3.73%
O=C(Nc1ccccc1F)c1ccccc1-c1ccc(C(F)(F)F)cc1 -4.73%
O=[N+]([O-])c1ccccc1SNc1ccccn1 0.477%
N#Cc1cccc(CS(=O)(=O)c2nnnn2-c2cc(C(F)(F)F)cc(C(F)(F)F)c2)c1 2.12%
FC(F)(F)c1cccc(-c2cc3ccccc3nc2N2CCCC2)c1 -3.49%
O=C(Nc1ccc(Cl)cc1)/C(=C1\CCCN1)[N+](=O)[O-] 0.902%
Cc1noc(C)c1-c1ccc2ncnc(NCc3ccc4[nH]ccc4c3)c2c1 10.6%
COc1ccc(Cl)cc1NC(=O)COC(=O)C(CC(C)C)N1C(=O)C2CC=CCC2C1=O (stereo unspecified) 1.56%
O=C(CCl)Nc1cccc(CP(=O)(c2ccccc2)c2ccccc2)c1 5.31%
Cc1ccc(CNC(=O)C2(C(F)(F)F)C/C(=C\Cc3ccccc3)CCCO2)o1 (stereo unspecified) 0.641%
CCCN1CCC(=O)N(C(CSc2ccc(C)cc2)Cc2ccccc2)CC1 (stereo unspecified) -7.66%
COC(=O)Cn1cc(/C=C/[N+](=O)[O-])c2ccccc21 3.39%
O=C(NCc1ccccn1)[C@]1(C(F)(F)F)C[C@H](CCc2ccccc2)CCCO1 -5.69%
CC(C)[C@@H]1NC(=O)[C@H](Cc2ccccc2)NC(=O)[C@@H](CC(=O)O)NC(=O)CNC(=O)[C@H](CCCNC(=N)N)NC1=O 5.67%
COC(=O)[C@@]1(Cc2ccc(OC)cc2)[C@H]2c3cc(C(=O)N4CCCC4)n(Cc4ccc(OC(F)(F)F)cc4)c3C[C@H]2CN1C(=O)c1ccccc1 6.25%
COc1ccc(C2/C=C\CN(Cc3ccco3)C(C)C(=O)N2Cc2ccc(F)cc2)cc1 (stereo unspecified) 2.13%
COc1cc2c(cc1OC)C(/C=C/c1ccco1)=NCC2 1.23%

outcome, inactive:
OCCC(O)CO (stereo unspecified)
CN1CCN2c3ccccc3Cc3ccccc3[C@@H]2C1
